The values below come from PubChem BioAssay (Tox21).

Inconclusive results are not listed. Calls of active or inactive are those of the source. Unless noted, calls follow the shape of the dose curve; as a rule, active = well fitted curve in the direction sought with a large enough effect in the repeat runs; inconclusive = weak or mixed curves; inactive = no such curve, though single readings can be large; an effect the other way counts as inactive or inconclusive.

Experiment [1] concerns the target Luciferin 4-monooxygenase (Photinus pyralis) (UniProt P08659). The experiment can be described thus: qHTS assay to identify small molecule inhibitors of firefly luciferase (AID 1224835). Also: nearly all actives have a fitted effect of over 25% in size. Also: potency is read from the fitted curve at half-maximal effect. The procedure, abridged: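 Inhibition of purified Photinus luciferase is measured by luminescence. Substrate levels (D-luciferin, ATP) sit at their KM values. Each compound is tested in a concentration series.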

Experiment [2] in a line: qHTS assay to identify small molecule agonists of the constitutive androstane receptor (CAR) signaling pathway - cell viability counter screen (AID 1224836). Also: series mostly up to about 92 µM; nearly all actives have a fitted effect of over 45% in size. The procedure, abridged: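 HepG2-CYP2B6-hCAR, 2500 cells/well, 4 h pre-incubation; cpd 15 conc + PK11195 0.75 uM final; 23 h, 37 C/5% CO2; CellTiter-Fluor, fluorescence.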
Experiment [3] in a line: qHTS assay to identify small molecule antagonists of the constitutive androstane receptor (CAR) signaling pathway - cell viability counter screen (AID 1224837). Also: series mostly up to about 92 µM; nearly all actives have a fitted effect of over 45% in size. The procedure, abridged:
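Cytotoxicity counter-screen: CellTiter-Fluor fluorescence after 23 h compound exposure (15-point qHTS) in double-stable HepG2-CYP2B6-hCAR cells, with 50 nM CITCO added.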
For orientation: In qHTS, concentration-response curves come from the screen itself.

Experiment [4] can be described thus: qHTS assay to identify small molecule antagonists of the estrogen related receptor signaling pathway with the pleiotropic PPARgamma coactivator (PGC) from Tox21 10K library - cell viability counter screen (AID 1224840; active = well fitted cell-killing curve with a large enough effect in the repeat runs, not every such curve was filed as active; also: nearly all actives have a fitted effect of over 40% in size). The procedure, abridged: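 Counter-screen for cytotoxicity: after 17.5 h compound exposure at 37 C, CellTiter-Fluor reagent added to PGC/ERR cells for 30 min and fluorescence read. Cells were seeded at 2,000 per well 6 h before dosing.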

Experiment [5] is described as follows: qHTS assay to identify small molecule antagonists of the estrogen related receptor signaling pathway with the pleiotropic PPARgamma coactivator (PGC) from Tox21 10K library (AID 1224841; call rule not given here; also: series mostly up to about 92 µM; actives are mostly falling curves and most rising ones were filed inactive; nearly all actives have a fitted effect of over 50% in size). In a few lines: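 Luminescence (One-Glo, 30 min at room temperature) after 18 h compound treatment at 37 C of PGC/ERR reporter cells plated at 2,000 cells/well and settled 6 h beforehand.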

The nature of experiment [6]: qHTS assay to identify small molecule agonists of the estrogen related receptor signaling pathway with the pleiotropic PPARgamma coactivator (PGC) from Tox21 10K library (AID 1224842). Also: nearly all actives have a fitted effect of over 15% in size. Also: potency is read from the fitted curve at half-maximal effect. The procedure, abridged: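 Luminescence from One-Glo (30 min, room temperature) measured after PGC/ERR cells had 18 h at 37 C with pinned compound (23 nL in DMSO). Cells had been seeded at 2,000 per well and pre-incubated 6 h.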

Experiment [7] concerns the target Thyrotropin receptor (Homo sapiens) (UniProt P16473). The experiment can be described thus: qHTS assay to identify small molecule agonists of the thyroid stimulating hormone receptor (TSHR) signaling pathway (AID 1224843; calls by dose curve; also: nearly all actives have a fitted effect of over 45% in size). In a few lines:
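Agonist activity read as cAMP rise via d2/cryptate HTRF competition, 1 h room-temperature detection, in HEK293 cells expressing TSHR. Fifteen-point titrations, each run in triplicate, with a 30 min room-temperature incubation beforehand.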

For experiment [8], the target named is Nuclear receptor subfamily 1 group I member 3 (Homo sapiens) (UniProt Q14994). The experiment can be described thus: qHTS assay to identify small molecule antagonists of the constitutive androstane receptor (CAR) signaling pathway (AID 1224838).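 Also: HepG2 cells stably expressing hCAR with CYP2B6 luciferase reporter stimulated by CITCO; nearly all actives have a fitted effect of over 40% in size.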 In a few lines:
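Antagonism measured as luciferase signal (ONE-Glo, 30 min, room temperature) in CAR-stimulated cells: HepG2-CYP2B6-hCAR double-stable line exposed 24 hr at 37 C to compound in a 15-point series plus 50 nM CITCO.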

Experiment [9] is described as follows: qHTS assay to identify small molecule agonists of the hypoxia (HIF-1) signaling pathway - cell viability counter screen (AID 1224844; calls by dose curve; also: nearly all actives have a fitted effect of over 50% in size; also: potency is read from the fitted curve at half-maximal effect). In a few lines: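 Cytotoxicity measured by CellTiter-Glo ATP luminescence in the wells also read for beta-lactamase signal. Cells were HRE-bla ME-180 (2,000/well, 0.5% dialyzed FBS), exposed to compounds for 17 h at 37C.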
For experiment [10], the target named is Nuclear receptor subfamily 1 group I member 3 (Homo sapiens) (UniProt Q14994). Description: qHTS assay to identify small molecule agonists of the constitutive androstane receptor (CAR) signaling pathway (AID 1224839).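 Also: HepG2 cells stably carrying human CAR and a CYP2B6 luciferase reporter; series mostly up to about 92 µM; nearly all actives have a fitted effect of over 15% in size.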 In a few lines: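 HepG2-CYP2B6-hCAR cells, 2500/well, 4 h pre-incubation; compounds 15 conc.; PK11195 0.75 uM final; 24 h, 37 C/5% CO2; ONE-Glo luciferase read.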
Sequence of Nuclear receptor subfamily 1 group I member 3 (Homo sapiens) (Q14994 whole entry, looked up): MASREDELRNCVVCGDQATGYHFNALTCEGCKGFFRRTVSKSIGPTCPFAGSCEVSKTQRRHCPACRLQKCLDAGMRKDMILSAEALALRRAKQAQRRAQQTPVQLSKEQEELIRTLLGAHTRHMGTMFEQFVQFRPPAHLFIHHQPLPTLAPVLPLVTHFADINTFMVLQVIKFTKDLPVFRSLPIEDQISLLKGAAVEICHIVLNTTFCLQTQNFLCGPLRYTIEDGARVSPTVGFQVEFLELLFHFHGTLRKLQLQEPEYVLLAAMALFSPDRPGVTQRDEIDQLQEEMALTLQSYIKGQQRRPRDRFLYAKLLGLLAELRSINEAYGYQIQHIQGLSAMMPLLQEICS

Sequence of Luciferin 4-monooxygenase (Photinus pyralis) (P08659 whole entry, looked up): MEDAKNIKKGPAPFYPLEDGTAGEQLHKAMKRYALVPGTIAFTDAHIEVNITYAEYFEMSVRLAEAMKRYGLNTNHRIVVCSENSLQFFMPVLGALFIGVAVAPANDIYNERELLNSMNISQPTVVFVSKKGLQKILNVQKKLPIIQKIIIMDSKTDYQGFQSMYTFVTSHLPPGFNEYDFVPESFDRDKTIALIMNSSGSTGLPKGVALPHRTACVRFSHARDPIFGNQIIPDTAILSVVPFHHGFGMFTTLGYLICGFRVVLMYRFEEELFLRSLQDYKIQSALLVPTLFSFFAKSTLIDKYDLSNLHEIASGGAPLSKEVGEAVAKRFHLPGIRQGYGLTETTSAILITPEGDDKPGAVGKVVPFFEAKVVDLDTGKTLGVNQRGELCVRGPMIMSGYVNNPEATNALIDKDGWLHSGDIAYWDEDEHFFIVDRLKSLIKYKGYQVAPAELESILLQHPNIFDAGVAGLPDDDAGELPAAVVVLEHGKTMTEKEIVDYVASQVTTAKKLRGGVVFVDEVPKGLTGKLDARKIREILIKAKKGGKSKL
Sequence of Thyrotropin receptor (Homo sapiens) (P16473 whole entry, looked up): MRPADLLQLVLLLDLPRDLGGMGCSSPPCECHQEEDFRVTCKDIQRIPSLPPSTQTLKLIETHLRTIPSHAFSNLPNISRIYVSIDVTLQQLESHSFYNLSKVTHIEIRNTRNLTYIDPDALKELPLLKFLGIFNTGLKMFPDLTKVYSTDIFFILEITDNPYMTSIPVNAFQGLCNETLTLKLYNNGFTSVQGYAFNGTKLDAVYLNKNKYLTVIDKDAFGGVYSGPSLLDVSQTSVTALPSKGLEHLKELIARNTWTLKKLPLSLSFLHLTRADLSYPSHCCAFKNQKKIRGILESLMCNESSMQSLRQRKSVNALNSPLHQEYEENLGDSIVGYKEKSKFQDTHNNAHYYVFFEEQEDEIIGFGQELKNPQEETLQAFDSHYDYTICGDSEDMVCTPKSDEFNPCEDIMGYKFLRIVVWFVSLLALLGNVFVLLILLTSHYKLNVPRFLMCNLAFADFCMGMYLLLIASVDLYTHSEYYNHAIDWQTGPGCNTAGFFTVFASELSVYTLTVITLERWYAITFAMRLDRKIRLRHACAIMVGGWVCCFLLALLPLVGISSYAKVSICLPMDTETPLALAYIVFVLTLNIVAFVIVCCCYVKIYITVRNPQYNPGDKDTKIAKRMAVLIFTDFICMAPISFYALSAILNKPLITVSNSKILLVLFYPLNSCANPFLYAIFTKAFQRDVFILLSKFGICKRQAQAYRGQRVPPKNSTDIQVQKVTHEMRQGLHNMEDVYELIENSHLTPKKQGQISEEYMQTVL

For `O=C(O)Cc1sc(-c2ccccc2)nc1-c1ccc(Cl)cc1`, the Potency result in experiment [1], in [2], in experiment [3], in experiment [4], in experiment [5] and in [6] was “inactive” in each case. Moreover, in experiment [7], the Potency result was “inactive”.
With `O=C=NC1CCC(CC2CCC(N=C=O)CC2)CC1` (stereo not given), the Potency result in [1], in experiment [2], in experiment [3], in experiment [8], in [7] and in [9] was “inactive” each time.
With `Cn1c(NCCN(CCO)CCCc2ccc([N+](=O)[O-])cc2)cc(=O)n(C)c1=O`, the Potency result in experiment [1], in experiment [2], in experiment [3], in [4], in [5] and in [6] was “inactive” each time. Also, the Potency entry in [7] and in experiment [9] was “inactive” each time.
For the compound `O=C(NN1CCCC1)NS(=O)(=O)c1ccc(Cl)cc1`, the Potency entry in experiment [1], in experiment [2], in experiment [3], in experiment [10], in experiment [4] and in [5] was “inactive” throughout. The Potency result in experiment [6], in experiment [7] and in experiment [9] was “inactive” in each case.
Take `Nc1ccc(C(=O)N2CC3CC(CN(Cc4ccccc4)C3)C2)cc1`: the Potency entry in experiment [1], in experiment [2], in [3], in experiment [4], in experiment [6] and in [7] was “inactive” each time.
`CC1=CC(=O)/C(=C(/C)O)C(=O)O1`: the Potency entry in experiment [1], in experiment [2], in experiment [3], in experiment [8], in experiment [4] and in [7] was “inactive” throughout. In addition, the Potency result in experiment [9] was “inactive”.
In the case of `COC(=O)CSc1cc(N=c2sc(=O)n3n2CCCC3)c(F)cc1Cl`, the Potency entry in experiment [1], in [2], in experiment [3], in experiment [10], in experiment [4] and in experiment [7] was “inactive” in each case. Further, the Potency result in experiment [9] was “inactive”.
For `CC(C(=O)O)c1ccc(C(=O)c2ccccc2)s1` (stereo not given), the Potency in experiment [1] is 15.5 µM (active). For the same compound, the Potency entry in experiment [2], in experiment [3], in experiment [8], in experiment [4] and in experiment [9] was “inactive” each time.
As to `Cc1cc(CC(=O)O)c(C)n1-c1ccc(Cl)cc1`, the Potency result in [1], in experiment [2], in [3], in experiment [4], in [5] and in [6] was “inactive” each time.
On to `O=S(=O)(O)c1ccc(O)c2ncccc12`, for which the Potency entry in [1], in [2], in experiment [3], in [8], in [4] and in experiment [7] was “inactive” each time. Besides, in experiment [9], the Potency entry was “inactive”.
On to `CCCCCOC(=O)c1ccc(O)cc1`, for which the Potency in experiment [1] was 36 µM (active); in experiment [6], 27.6 µM (active). Besides, the Potency entry in experiment [2], in experiment [3], in experiment [8], in experiment [5] and in [7] was “inactive” each time.
As for `CN1CCC(OC(c2ccccc2)c2ccccc2)CC1`, the Potency entry in experiment [1], in [2], in experiment [3], in [8], in experiment [4] and in experiment [7] was “inactive” each time. The Potency result in experiment [9] is “inactive”.
In the case of `CCCCCCCCCC(=O)OCC`, the Potency entry in experiment [1], in experiment [2], in experiment [3], in experiment [4] and in experiment [7] was “inactive” throughout.
Consider `Cc1ccc(C(N)=O)cc1N`, for which the Potency result in experiment [1], in experiment [2], in experiment [3], in [4], in experiment [5] and in experiment [6] was “inactive” each time. Moreover, the Potency result in experiment [7] and in experiment [9] was “inactive” in each case.
Regarding `CCCOc1ccc2nc(NC(=O)OC)[nH]c2c1`, the Potency entry in experiment [1], in [2], in experiment [3], in experiment [10], in [4] and in [7] was “inactive” in each case.
As to `CC(C)CCCCCCOC(=O)c1ccc(C(=O)OCCCCCCC(C)C)c(C(=O)OCCCCCCC(C)C)c1`, the Potency result in [1], in experiment [2], in [3], in experiment [8], in [4] and in experiment [7] was “inactive” throughout. Also, the Potency entry in experiment [9] was “inactive”.
On to `Nc1nc(N)c(-c2ccccc2)s1`, for which the Potency result in [1], in experiment [2], in [3], in [4], in [5] and in experiment [6] was “inactive” each time. The Potency entry in experiment [9] was “inactive”.
With `CCN(CC)CCNC(C(=O)OCCC(C)C)c1ccccc1` (stereo not given), the Potency entry in experiment [1], in [2], in experiment [3], in experiment [10], in [4] and in experiment [5] was “inactive” each time. Also, in experiment [7], the Potency entry was “inactive”.
Consider `CC(C)(C)c1ccc(OCC2CO2)cc1` (stereo not given), for which the Potency in experiment [1] was 32.4 µM (active). In addition, the Potency result in experiment [2], in [3], in experiment [4], in experiment [5], in [6] and in experiment [7] was “inactive” each time. The Potency entry in experiment [9] is “inactive”.
On to `CC(C)(Oc1ccc(Cl)cc1)C(=O)OCCCOC(=O)C(C)(C)Oc1ccc(Cl)cc1`, for which the Potency entry in experiment [1], in experiment [2], in [3] and in [4] was “inactive” in each case.
Regarding `COC(Cc1ccccc1)OC`, the Potency entry in experiment [1], in experiment [2], in experiment [3], in [8], in experiment [4] and in experiment [7] was “inactive” in each case. Besides, the Potency entry in [9] was “inactive”.
Take `O=C(O)C1CCC(C(=O)O)CC1` (stereo not given): the Potency entry in [1], in experiment [2], in experiment [3], in experiment [10], in experiment [4] and in experiment [5] was “inactive” in each case. Also, the Potency result in experiment [6] and in [7] was “inactive” in each case.
In the case of `CN1CCC(=C2c3ccccc3CCc3sccc32)CC1`, the Potency entry in [1], in experiment [2], in [3], in experiment [8], in [5] and in [6] was “inactive” each time. Also, the Potency result in experiment [7] is “inactive”. In [9], the Potency is 16.9 µM (active).
As to `CCCCCCCCN(C)C`, the Potency result in experiment [1], in experiment [2], in [3], in experiment [4], in experiment [5] and in [6] was “inactive” in each case. In addition, the Potency entry in experiment [7] and in experiment [9] was “inactive” in each case.
For `CC1CCc2cc(F)cc3c(=O)c(C(=O)O)cn1c23` (stereo not given), the Potency result in experiment [1], in [2], in [3], in experiment [8], in experiment [4] and in experiment [7] was “inactive” in each case. The Potency result in experiment [9] was “inactive”.
For `CCCCCC(CO)CCC` (stereo not given), the Potency entry in experiment [1], in experiment [2], in experiment [3], in [4], in experiment [5] and in experiment [6] was “inactive” in each case. Further, the Potency result in experiment [7] and in experiment [9] was “inactive” throughout.
With `Cc1ccc(O)c([C@H](CCN(C(C)C)C(C)C)c2ccccc2)c1`, the Potency result in experiment [1], in experiment [2], in experiment [3], in experiment [8] and in experiment [7] was “inactive” each time.
Take `O=C1Nc2cc(Cl)ccc2Oc2ccccc21`: the Potency result in experiment [1], in [2], in [3], in experiment [8], in [4] and in experiment [7] was “inactive” throughout. In [9], the Potency result was “inactive”.
Turning to `COc1cc(C(C)(C)C)c(O)c(C(C)(C)C)c1`, the Potency entry in experiment [1], in experiment [2], in experiment [3], in experiment [4], in [5] and in experiment [6] was “inactive” in each case. Also, the Potency result in experiment [9] was “inactive”.
Turning to `Cc1ccc2c(ccc3ccccc32)c1`, in experiment [1], the Potency is 31.8 µM (active). The Potency result in experiment [2], in experiment [3], in experiment [8], in experiment [4], in experiment [7] and in [9] was “inactive” each time.
For `C=C(C)C(=O)OC(C)C`, the Potency result in experiment [1], in experiment [2], in experiment [3], in experiment [8], in experiment [4] and in experiment [7] was “inactive” each time. For the same compound, the Potency entry in experiment [9] is “inactive”.
`CN(C)CC[C@@H](c1ccc(Br)cc1)c1ccccn1`: the Potency result in experiment [1], in [2], in [3], in experiment [8], in experiment [4] and in experiment [9] was “inactive” in each case.
